The record followed here is the supplement of paper PMC8866396.

For one assay, the system named is IL-6-GFP PC-9GR. In words: cell viability (CCK-8 OD) relative to DMSO control (fraction of control); higher = more viable cells. Conditions: compound concentration: 10 uM; treatment time: 48 h. The essentials: (§1)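 PC-9 and PC-9GR lung cancer cells expressing lentiviral IL-6-GFP were plated at 3000 cells/well in 96-well plates and treated for 48 h with each library compound at a final 10 μM. Viability was determined by CCK-8 absorbance as a ratio of each well's optical density to the vehicle control well.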

In another assay the test system is IL-6-GFP PC-9. The assay is described as above. To be noted: compound concentration: 10 uM; treatment time: 48 h. The essentials: as §1

± gives the standard deviation of the averaged measurements.

Regarding `Nc1nc(Cl)nc2c1ncn2C1OC(CO)C(O)C1F` (stereo not drawn) [Clofarabine], the cell viability in the assay on IL-6-GFP PC-9GR was determined as 0.5 ± 0.013; with IL-6-GFP PC-9, 0.337 ± 0.13.
The corresponding values for `CC1CC2C3CCC4=CC(=O)C=CC4(C)C3(Cl)C(O)CC2(C)C1(OC(=O)c1ccco1)C(=O)CCl` (stereo not drawn) [Mometasone furoate] are 1.12 ± 0.11 and 0.93 ± 0.076.
The corresponding values for `CC[N+](CC)(CC)CCOc1cccc(OCC[N+](CC)(CC)CC)c1OCC[N+](CC)(CC)CC.[I-].[I-].[I-]` [Gallamine Triethiodide] are 1.34 ± 0.31 and 1.202 ± 0.0034.
Taken in the same sequence, the figures for `Cl.N=C1CCCN1Cc1[nH]c(=O)[nH]c(=O)c1Cl` [Tipiracil hydrochloride] were 1.14 ± 0.35 and 1.25 ± 0.059.
